PubChem BioAssay AID1894 (NMMLSC, 2009)
The whole screen tested about 5,900 compounds, of which about 100 (1.7%) were called active. This excerpt belongs to a sample that is enriched for actives. A number with no mark means an inactive call.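 The calls were made as follows: active = binding response below 72% of control, or above a set upper limit, though filed actives all read lower; inactive = the rest.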

Molecular target: Mitogen-activated protein kinase kinase kinase 3 (Homo sapiens) (UniProt Q99759)
Sequence (Q99759 whole entry, looked up): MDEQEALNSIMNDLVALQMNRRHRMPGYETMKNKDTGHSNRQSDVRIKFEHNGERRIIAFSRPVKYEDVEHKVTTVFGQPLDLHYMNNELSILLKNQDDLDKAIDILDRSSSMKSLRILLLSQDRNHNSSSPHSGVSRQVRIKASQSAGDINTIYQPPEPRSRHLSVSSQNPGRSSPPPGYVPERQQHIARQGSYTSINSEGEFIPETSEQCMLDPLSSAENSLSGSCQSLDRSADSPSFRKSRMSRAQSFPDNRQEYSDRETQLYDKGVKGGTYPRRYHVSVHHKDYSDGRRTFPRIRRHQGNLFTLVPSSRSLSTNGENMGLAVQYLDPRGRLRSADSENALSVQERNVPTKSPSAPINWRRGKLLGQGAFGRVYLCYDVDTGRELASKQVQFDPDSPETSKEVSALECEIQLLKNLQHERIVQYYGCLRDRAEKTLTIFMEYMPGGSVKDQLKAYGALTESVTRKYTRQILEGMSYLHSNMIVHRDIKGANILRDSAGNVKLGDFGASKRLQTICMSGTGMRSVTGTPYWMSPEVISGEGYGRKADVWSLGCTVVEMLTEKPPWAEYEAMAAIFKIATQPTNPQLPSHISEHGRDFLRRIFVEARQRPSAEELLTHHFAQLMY
Test: MEKK3 wild-type PB1 binding to MEK5, inhibitors, confirmation, biochemical, bead multiplex flow cytometry, single concentration, wildtype (AID 1894);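 also: 100% = DMSO only wells and 0% = binding blocked by excess unlabeled MEK5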
Conditions: Alexa488-MEK5 binding to MEKK3, at 10 µM, hits give low values

SMILES	binding response (% of control)
COc1ccccc1N1CCN(CCCCOc2ccc(F)cc2)CC1	103%
Cc1ccc2c(C)c(C(=O)N3CCN(c4ccncc4)CC3)oc2c1C	108%
CSCC[C@H](NC(=O)CCCn1nnc2ccccc2c1=O)C(=O)O	102%
O=C(CCCO)N/N=C/c1cc(Br)ccc1O	102%
COc1ccccc1OCCNCC(O)COc1cccc2[nH]c3ccccc3c12 (stereo unspecified)	100%
CC(=O)Nc1ccc(N2CCOCC2)c(C(=O)Nc2cccc(C)c2)c1	105%
Cc1ccccc1C(=O)NNC(=O)CN1C(=O)c2ccccc2C1=O	93%
C[N+](C)(C)CCNC(=O)c1c(O)c2c([nH]c1=O)CCCC2	99%
CN(C)CCCN(C(=O)COc1ccccc1)c1nc2c(Cl)cccc2s1	108%
C[C@H]1CCC(=O)N([C@H](CSc2ccccc2)Cc2ccccc2)CC1	108%
FC(F)(F)c1cccc(N/N=C/c2ccccc2)c1	105%
CC(=O)N1CCN(S(=O)(=O)c2ccc(C)c([N+](=O)[O-])c2)C1C(C)C (stereo unspecified)	97%
O=C(NC1CCN(Cc2ccccc2)CC1)c1cc(Br)c(Br)[nH]1	110%
Cn1c(SCc2nc3ccccc3s2)nnc1-c1ccc2c(c1)OCO2	98%
COc1ccccc1N=C(C)C1=C(O)COC1=O	102%
O=C(Cc1cccs1)N/N=C/c1ccc(OCc2ccccc2)cc1	104%
O=C(O)/C(=C/c1cccnc1)NC(=O)c1ccccc1	104%
COCC(C)NC(=O)COc1nncc2ccccc12 (stereo unspecified)	95%
CCOC(=O)c1sc2nc(C)nc(SCC(N)=O)c2c1C	109%
CC(C)(C)c1nnc(NC(=O)C2c3ccccc3Oc3ccccc32)s1	100%
Cc1ccc(N2C(=O)CC(N3CCSCC3)C2=O)c(C)c1 (stereo unspecified)	102%
CCOC(=O)c1c(-c2ccccc2)csc1NC(=S)NC(=O)c1ccccc1	102%
COc1ccccc1NC(=S)N1CCN(c2ccc(F)cc2)CC1	102%

SMILES	binding response (% of control)
CCOc1ccc(NC(=O)Nc2cc(C)ccc2OC)cc1	100%
O=C(CN1C(=O)c2cccnc2Oc2ccc(Cl)cc21)Nc1ccc(F)cc1	103%
COc1cc(Br)c(-c2sc(Nc3ccccc3)n[n+]2-c2ccccc2)cc1OC	102%
O=C(CC1SCCNC1=O)Nc1ccc(Cl)c(Cl)c1 (stereo unspecified)	106%
CNC(C)C#Cc1ccc2sc3cc(OC)c(OC)cc3c(=O)c2c1 (stereo unspecified)	104%
CCC(=C/c1sc2ccc3ccccc3c2[n+]1C)/C=C1\Sc2ccc3ccccc3c2N1C	29% (active)
Cc1nn(-c2ccccc2)c(C)c1NC(=O)CCl	97%
CCn1cc(CN2CCC(C(=O)Nc3cccc(-c4cccc(Cl)c4)c3)CC2)cn1	116%
O=C(/C=C/Nc1ccccc1)c1cnc(-c2ccccc2)s1	106%
FC(F)(F)c1nc(-c2ccccc2)ncc1-c1nnnn1-c1ccccc1	100%
CN(C)CC(O)COc1ccc(C(C)(C)c2ccc(OCC(O)CN(C)C)cc2)cc1 (stereo unspecified)	111%
CCOC(=O)Cc1csc(NC(=O)CSc2nc(C)cc(=O)[nH]2)n1	99%
CCCCOC(=O)c1ccc(N2C(=O)CC(N3CCN(C/C=C/c4ccccc4)CC3)C2=O)cc1 (stereo unspecified)	104%
CCN1CCN(c2nc(Nc3cc(OC)ccc3OC)nc(Nc3cc(OC)ccc3OC)n2)CC1	106%
O=C(Nc1ccc(Cl)cn1)c1cnn2cccnc12	105%
CN(C)c1ccc(/C=C2\NC(=S)N(Cc3ccccc3)C2=O)cc1	99%
Cc1ccc(NC(=O)COc2ccc(-n3ccnc3)cc2)cc1Cl	108%
Cc1cccc(/C=N/NC(=O)CNc2cccc3ccccc23)n1	110%
O=C(O)/C=C\C(=O)Nc1ccc(OCc2ccccc2)cc1	98%
CCCCn1c(SCC(=O)NCCc2ccc(OC)c(OC)c2)nc2c1c(=O)n(C)c(=O)n2C	100%
COc1ccccc1CC(=O)Nc1ccc([N+](=O)[O-])cc1OC	98%
CCN(CC)C(=O)CC(c1ccc2c(c1)OCO2)c1c(OC)cc(OC)c2c(-c3ccccc3)cc(=O)oc12 (stereo unspecified)	103%
Cc1cccn2c(=O)c(/C=C3\SC(=S)N(CC(C)C)C3=O)c(NCCCOC(C)C)nc12	86%

SMILES	binding response (% of control)
O=C1Nc2ccc(Br)cc2/C1=N/N=C/C1=C(N2CCOCC2)C(=C\c2ccccc2)/CC1	54% (active)
COc1cccc(/C(C)=N/Nc2ncc(Cl)cc2Cl)c1	108%
Cn1ccc(=Nc2ccc(NC(=O)c3ccc(N=c4ccn(C)c5ccc([N+](=O)[O-])cc45)cc3)cc2)cc1	105%
O=C(O)c1cc(Cl)c(Cl)cc1C(=O)Nc1cccc2ncccc12	102%
C/C(=N\NC(=O)CNC(=O)C(c1ccccc1)c1ccccc1)c1ccc(C)cc1	108%
N#C/C(=C\C1=C(N2CCOCC2)C(=C\c2ccccc2)/CC1)C(=O)Nc1ccccc1F	27% (active)
COC(=O)CCc1sc(Nc2ccc(Br)cc2)nc1-c1ccc(OC)cc1	106%
Cc1cc(C)c(NC(=O)C[N+](C)(C)CC(O)COc2cccc3ccccc23)c(C)c1 (stereo unspecified)	108%
COc1cc(NC(=S)NCc2ccco2)c(OC)cc1Cl	104%
COc1cc(/C=C2\SC(=S)N(Nc3ncc(C(F)(F)F)cc3Cl)C2=O)cc(OC)c1OC	90%
COc1cccc(OCC(=O)NNC(=O)c2cnccn2)c1	101%
C=CCN(CC=C)S(=O)(=O)c1ccc(C(=O)Nc2sc3c(c2C(N)=O)CCCCC3)cc1	100%
CCN(CC)CCCNC(=O)c1ccc2c(=O)n(Cc3ccc4c(c3)OCO4)c(=S)[nH]c2c1	101%
O=C(OCc1cc(Cl)ccc1OC(F)F)c1cccnc1	97%
Cc1ccccc1-c1ccc(Nc2ccc(C(=O)N3CCOCC3)cc2)nn1	102%
Cc1ccc(N(CCC(=O)O)S(=O)(=O)c2cccc(C(F)(F)F)c2)cc1	102%
COc1ccc(SC[C@H](Cc2ccccc2)N2CCN(CCc3ccccc3)CCC2=O)cc1	107%
CCOC(=O)N1CCN(CC(=O)n2c(C)c(C)c3ccccc32)CC1	97%
O=C(O)CCCC(=O)Nc1ccc(Oc2cccc(C(F)(F)F)c2)nc1	105%
COc1ccc(S(=O)(=O)N2CN(CCc3ccc(OC)c(OC)c3)c3nc4ccccc4nc32)cc1	97%
CCOC(=O)c1c(NC(=O)c2ccc(S(=O)(=O)N(C)CC3CCCO3)cc2)sc2c1CC(C)(C)NC2(C)C (stereo unspecified)	99%
O=C(CN1CCN(C(=O)c2ccco2)CC1)Nc1ccc(Cl)c(C(F)(F)F)c1	104%
CC(C)(C)NC(=O)Cn1cnc([N+](=O)[O-])n1	97%

SMILES	binding response (% of control)
O=C(CSc1ccc(-c2ccc(F)cc2)nn1)Nc1ccc2c(c1)OCCO2	104%
C#CCOCCOCCOCCNc1nc(N2CCN(C(=O)C([C@@H](C)CC)n3cc(C(N)COC(=O)C(F)(F)F)nn3)CC2)nc(N2CCN(C(=O)[C@H](CCCCN)n3cc(C(N)CC(C)C)nn3)CC2)n1 (stereo partly specified)	106%
COC(=O)c1cc(NC(=O)c2cc(C(C)(C)C)nn2Cc2cccc(C)c2)ccc1N1CCOCC1	99%
COc1ccc(C(=O)NCC(=O)N/N=C/c2ccc([N+](=O)[O-])o2)cc1OC	93%
COc1cccc(NC(=S)NCc2ccccn2)c1	96%
O=C(NCCN1CCOCC1)[C@H](Cc1ccccc1)N1C(=O)c2ccccc2C1=O	100%
Cc1cnc(NC(=O)Cn2cnc3c2c(=O)n(C)c(=O)n3C)s1	97%
O=C(c1cnn(-c2ccc(Cl)cc2)c1)c1ccccc1O	110%
C/C(CC(=O)NC(C)(C)C)=N\NC(=O)c1ccco1	100%
Cc1cc(C(=O)OCC(=O)N2c3ccccc3NC(=O)C2(C)C)c(C)n1-c1ccccc1	106%
CC(C)CC(=O)NC(=S)Nc1cc(C(=O)O)ccc1Cl	104%
COc1ccc(C2CC(c3cccs3)=NN2c2nc(C)c(C(C)=O)s2)cc1OC (stereo unspecified)	97%
Cc1ccc(C)c(CN2CCC(CNC(=O)Nc3ccc(C)c(F)c3)CC2)c1	107%
C=CCN1C=C2C(=O)C(C)(OC(=O)CCc3ccccc3)C(=O)C=C2C=C1c1ccc(C#N)cc1 (stereo unspecified)	103%
Cc1ccc(S(=O)(=O)/N=S(\C)C(C)C)cc1 (stereo unspecified)	101%
CC1(C)Cc2cccc(OCC(=O)N3CCN(c4ccc([N+](=O)[O-])cc4)CC3)c2O1	103%
CN(C)CCCNC(=O)c1cc(C(=O)Cc2ccc(Cl)cc2)c[nH]1	98%
CCCn1c(=N)n(CC(=O)c2ccc(Cl)c(Cl)c2)c2ccccc21	109%
Cn1c(=NC(=O)CSCC(=O)N2CCCCC2)sc2ccccc21	104%
CCOC(=O)c1cc2c(nc1NC(=S)Nc1ccccc1)CC(C)(CC)OC2 (stereo unspecified)	102%
O=C(NC1CCN(Cc2ccccc2)CC1)c1ccc(Oc2cc(Cl)cc(Cl)c2)o1	97%
CCNC(=O)CSc1nc(-c2ccccc2)cs1	104%
